{"source": "PubChem BioAssay (NCATS)", "note": "Where “and” joins values, the source holds several entries; their conditions need not be identical. Identical values can stand only once. Results filed as inconclusive are left out. Values without a mark were called inactive. Calls of active or inactive are those of the source. The call rests on the fitted dose curve; in most records, active means well fitted activation curve with a large enough effect; inconclusive means small, poorly fitted or top-dose-only effect; inactive means no such curve, though single readings can be large or run the other way. Potency means the concentration at half of the fitted maximal effect."}
{"biological_target": "Cellular tumor antigen p53 (Homo sapiens) (UniProt P04637)", "sequence (P04637 whole entry, looked up)": "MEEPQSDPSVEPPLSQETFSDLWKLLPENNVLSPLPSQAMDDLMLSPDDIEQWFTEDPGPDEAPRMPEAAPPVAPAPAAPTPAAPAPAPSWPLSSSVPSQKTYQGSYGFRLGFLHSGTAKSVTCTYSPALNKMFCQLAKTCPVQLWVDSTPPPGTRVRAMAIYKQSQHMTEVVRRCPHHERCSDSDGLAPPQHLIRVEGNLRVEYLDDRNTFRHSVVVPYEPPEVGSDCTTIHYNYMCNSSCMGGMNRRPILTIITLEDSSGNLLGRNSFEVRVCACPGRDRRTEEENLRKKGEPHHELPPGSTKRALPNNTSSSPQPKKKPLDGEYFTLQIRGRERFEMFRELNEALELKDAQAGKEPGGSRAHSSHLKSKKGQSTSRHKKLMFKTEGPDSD", "assay": "Primary qHTS for small molecule compounds that upregulate eGFP-tagged delta133p53alpha (in N-terminal) cells. (AID 2060322); further: nearly all actives have a fitted effect of over 75% in size;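 on activation: series mostly up to about 56 µM; 0% = DMSO vehicle and 100% = reference activator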", "settings": "NCI-H358 eGFP-delta133p53alpha fluorescence, 24 h; activation: hits give high values", "how_it_was_run": "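NCI-H358 cells pre-induced 24 h with 10 ng/ml doxycycline for eGFP-delta133p53alpha, plated dox-free and exposed 24 h at 37C to titrated compounds. Fixed, Hoechst-stained; gated GFP peak intensity by laser scanning cytometry, normalized to DMSO (0%) and 57.5 uM 5-azacytidine (100%).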"}
{"smiles": "O=C(O)c1c(O)c(-c2ccccc2)nc2ccccc12", "activation": "22%"}
{"smiles": "Cc1cc(C(=O)N2Cc3cnn(C)c3Nc3ccccc32)ccc1CNC(=O)N1CCC[C@H]1C(=S)N1CCCN(C)CC1", "activation": "-0.893%"}
{"smiles": "CC(C)=C(C#N)C(=O)N1CCCN(c2cc(NCCC(=O)O)nc(-c3ccccn3)n2)CC1", "activation": "3.35%"}
{"smiles": "Cc1cc(NS(=O)(=O)c2ccc(N)cc2)no1", "activation": "-13.4% and 7.02%"}
{"smiles": "Cc1ccc(C(C)C)c(O)c1", "activation": "-8.47%"}
{"smiles": "CCCc1ncc(C[n+]2ccccc2C)c(N)n1", "activation": "13.4%"}
{"smiles": "COc1nc(N)nc2c1ncn2[C@@H]1O[C@H](CO)[C@@H](O)[C@@H]1O", "activation": "-17.5% and 19.2%"}
{"smiles": "Cc1ccc(NC2=CC(=O)c3sc(C)nc3C2=O)cc1", "Potency": "3.85 µM (active)"}
{"smiles": "CC(C)CN(C[C@@H](O)[C@H](Cc1ccccc1)NC(=O)O[C@H]1CO[C@H]2OCC[C@H]21)S(=O)(=O)c1ccc(N)cc1", "activation": "22.9%"}
{"smiles": "COC(=O)c1c(Cl)c(Cl)c(C(=O)OC)c(Cl)c1Cl", "activation": "-11.7%"}
{"smiles": "OCCOCCN1CCN(C(c2ccccc2)c2ccc(Cl)cc2)CC1", "note": "(stereo not given)", "activation": "8.47%"}
{"smiles": "O=C1CN(/N=C/c2ccc([N+](=O)[O-])o2)C(=O)N1", "activation": "-7.53%"}
{"smiles": "CC1=C(C(=O)O)N2C(=O)[C@@H](NC(=O)[C@H](N)c3ccc(O)cc3)[C@H]2SC1", "activation": "0%"}
{"smiles": "CCC[C@@H](NC(=O)[C@@H]1[C@H]2CCC[C@@H]2CN1C(=O)[C@@H](NC(=O)[C@@H](NC(=O)c1cnccn1)C1CCCCC1)C(C)(C)C)C(=O)C(=O)NC1CC1", "activation": "19.1%"}
{"smiles": "NS(=O)(=O)c1ccc(N2CCCCS2(=O)=O)cc1", "activation": "7.34%"}
{"smiles": "O=c1c(-n2ccnn2)c[nH]n1-c1cc(N2CCOCC2)ncn1", "activation": "44.9%"}
{"smiles": "CC(CNC1CCCCC1)OC(=O)c1ccccc1", "note": "(stereo not given)", "activation": "-9.21%"}
{"smiles": "CCOC(=O)c1cc(=O)c2c(OCC(COc3cccc4oc(C(=O)OCC)cc(=O)c34)OC(=O)[C@@H](N)CCCCN)cccc2o1", "Potency": "27.6 µM (active)"}
{"smiles": "CCOC(=O)N1CCC(n2c(=O)[nH]c3cc(Cl)ccc32)CC1", "activation": "-16.4%"}
{"smiles": "CC(=O)N1C[C@H](O)C[C@H]1C(=O)O", "activation": "14.2%"}
{"smiles": "CCOC(=O)N1CCN([N+]([O-])=NOc2ccc([N+](=O)[O-])cc2[N+](=O)[O-])CC1", "activation": "8.17%"}
{"smiles": "O=C(N[C@H](CO)[C@H](O)c1ccc([N+](=O)[O-])cc1)C(Cl)Cl", "activation": "15.3% and -2.04%"}
{"smiles": "CCCCC(=O)OCC(=O)[C@H]1[C@H](C)C[C@H]2[C@@H]3C[C@H](F)C4=CC(=O)C=C[C@]4(C)[C@@]3(F)[C@@H](O)C[C@@]21C", "activation": "-6.21%"}
{"smiles": "CCc1nn(CCCN2CCN(c3cccc(Cl)c3)CC2)c(=O)n1CCOc1ccccc1", "activation": "-3.35%"}
{"smiles": "O=S(=O)(O)c1cc(I)c(O)c2ncccc12", "activation": "11.7%"}
{"smiles": "CCOC(=O)N1CCN([N+]([O-])=NOc2ccc([N+](=O)[O-])cc2C#N)CC1", "activation": "12.2%"}
{"smiles": "CC1CCCCN1CCCOC(=O)c1ccc(OC2CCCCC2)cc1", "note": "(stereo not given)", "activation": "-7.53%"}
{"smiles": "CCN(CCCc1ccccc1)CCCc1ccccc1", "activation": "-1.67%"}
{"smiles": "NC(CSCC(=O)O)C(=O)O", "note": "(stereo not given)", "activation": "-5.08%"}
{"smiles": "CCOC(=O)C1=C(C)NC(C)=C(C(=O)OCC)C1c1ccccc1/C=C/C(=O)OC(C)(C)C", "activation": "17.5%"}
{"smiles": "CCC=CC[C@H]1C(=O)CC[C@@H]1CC(=O)OC", "activation": "10.3%"}
{"smiles": "COC(=O)[C@@H]1[C@H]2C[C@@H]3c4[nH]c5ccccc5c4CCN3C[C@@H]2CC[C@@H]1O", "activation": "21.4%"}
{"smiles": "CN1C(C)(C)CCCC1(C)C", "activation": "0%"}
{"smiles": "OC1(c2ccccc2)CCNCC1", "activation": "0.565%"}
{"smiles": "CC(=O)NCC(=O)N1[C@H]2CC[C@H]1c1cc(Nc3ncc(C(F)(F)F)c(NC4CCC4)n3)ccc12", "activation": "32.7%"}
{"smiles": "CN1CC[C@H](c2c(O)cc(O)c3c(=O)cc(-c4ccccc4Cl)oc23)[C@H](O)C1", "Potency": "0.11 µM (active)"}
{"smiles": "C[C@H]1C[C@H]2[C@@H]3CCC4=CC(=O)C=C[C@]4(C)[C@@]3(Cl)[C@@H](O)C[C@]2(C)[C@@]1(O)C(=O)CO", "activation": "-4.18%"}
{"smiles": "O=C1c2ccccc2C(=O)C1c1ccccc1", "activation": "-12.6%"}
{"smiles": "CCCCCCCC(=O)OCC(O)CO", "note": "(stereo not given)", "activation": "-14.2%"}
{"smiles": "C[C@]12CCC3=C4CCC(=O)C=C4CC[C@@H]3[C@H]1CC[C@@]2(O)CC#N", "activation": "7.95%"}
